According to PubChem BioAssay (NCATS):
Records with an inconclusive call do not appear. A number with no mark means an inactive call. Activity calls are given as the source filed them. The call rests on the fitted dose curve; in most records, active means well fitted inhibition curve with a large enough effect; inconclusive means small, poorly fitted or top-dose-only effect; inactive means flat fitted curve, though single readings scatter.

target: Calcium and integrin-binding protein 1 (Homo sapiens) (UniProt Q99828); test: Primary qHTS for Identification of Calcium Integrin Binding Protein 1 (CIB1) Competitor (AID 1508620); details: CIB1-GST / FITC-alphaIIb peptide fluorescence polarization; series mostly up to 57.7 µM; activity change, negative = inhibition: at the top concentration;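 further: GST tagged CIB1 binding a fluorescein labelled alphaIIb integrin peptide tracer; top concentration of the series differs between compounds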
How it was run: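 CIB1-GST (1 uM final) and compound incubated 15 min at room temperature before adding FITC-alphaIIb peptide tracer (100 nM final). Competition for binding read by fluorescence polarization (ex 480, em 540) after another 15 min at room temperature.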
On the % scale 0 is the no-effect control and ±100 the full control effect.

Sequence of Calcium and integrin-binding protein 1 (Homo sapiens) (Q99828 whole entry, looked up): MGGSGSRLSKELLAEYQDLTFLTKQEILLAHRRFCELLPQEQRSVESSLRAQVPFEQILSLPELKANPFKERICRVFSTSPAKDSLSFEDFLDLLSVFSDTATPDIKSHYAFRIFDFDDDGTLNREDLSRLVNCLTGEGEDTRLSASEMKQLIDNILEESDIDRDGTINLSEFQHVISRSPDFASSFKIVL

**Q.** Which “activity change, negative = inhibition” value does the source give for `C=CCNc1c(O)cc2c(O)c1C[C@@H](C)C[C@H](OC)[C@@H](O)[C@@H](C)C=C(C)[C@H](OC(N)=O)[C@@H](OC)C=CC=C(C)C(=O)N2` here?
**A.** The value was -2.5%.

**Q.** For `CC(=O)OCC(=O)[C@@]12N=C(C)O[C@H]1C[C@H]1[C@@H]3CCC4=CC(=O)C=C[C@]4(C)[C@@H]3[C@@H](O)C[C@@]12C`, which “activity change, negative = inhibition” value is on record?
**A.** The value was 1.25%.

**Q.** `C=C1C[C@@]2(O)O[C@@]3(C[C@H]2C(C)C)[C@H](C)CC[C@H]13` was tested. Which “activity change, negative = inhibition” value did it give?
**A.** Its value is 4.22%.

**Q.** With `O=C(NNC(=O)c1ccc(CNS(=O)(=O)c2ccc(F)c(Cl)c2)cc1)c1ccccc1` as the compound, how does the “activity change, negative = inhibition” value read?
**A.** Its value is -1.46%.

**Q.** Which “activity change, negative = inhibition” value does the source give for `CN1C(C(=O)Nc2ccccn2)=C(O)c2sc(Cl)cc2S1(=O)=O` here?
**A.** The value was 25.3%.

**Q.** Which “activity change, negative = inhibition” value does the source give for `CC(=O)N[C@H]1[C@@H]([C@H](O)[C@H](O)CO)OC(C(=O)O)=C[C@@H]1N=C(N)N` here?
**A.** Its value is 3.99%.

**Q.** For `CCOC(=O)N1CCN([N+]([O-])=NOc2ccc([N+](=O)[O-])cc2C#N)CC1`, which “activity change, negative = inhibition” value is on record?
**A.** The value was -2.85%.

**Q.** How did the “activity change, negative = inhibition” value turn out when `Cc1cnn(C)c1C(=O)Nc1cc(Nc2ccc3c(C=Cc4ccccn4)n[nH]c3c2)ccc1F` was run?
**A.** The value was -9.48%.

**Q.** With `COc1ccc(C(C)=O)c(O)c1` as the compound, how does the “activity change, negative = inhibition” value read?
**A.** Its value is 2.61%.

**Q.** Which “activity change, negative = inhibition” value does the source give for `CC(C)(O)[C@H]1CC[C@@](C)([C@H]2[C@@H](O)C[C@@]3(C)[C@@H]4C[C@H](O[C@@H]5O[C@H](CO)[C@@H](O)[C@H](O)[C@@H]5O)[C@H]5C(C)(C)[C@@H](O[C@@H]6OC[C@@H](O)[C@H](O)[C@@H]6O)CC[C@@]56C[C@@]46CC[C@]23C)O1` here?
**A.** Its value is -4.96%.

**Q.** How did the “activity change, negative = inhibition” value turn out when `C=CC[C@@H]1C=C(C)C[C@H](C)C[C@H](OC)[C@H]2O[C@@](O)(C(=O)C(=O)N3CCCC[C@H]3C(=O)O[C@H](C(C)=C[C@@H]3CC[C@H](O)[C@H](OC)C3)[C@@H](C)[C@@H](O)CC1=O)[C@@H](C)C[C@@H]2OC` was run?
**A.** Its value is 1.15%.

**Q.** Which Potency does the source give for `Cc1cc(-c2nnc3n2CCCCC3)c(C)n1-c1ccccc1` here?
**A.** Its Potency is “inactive”.

**Q.** Which “activity change, negative = inhibition” value does the source give for `C[C@H](NC(=O)C(C#N)=Cc1cccc(Br)n1)c1ccccc1` here?
**A.** Its value is -5.95%.

**Q.** How did the “activity change, negative = inhibition” value turn out when `CC(C)OC(=O)[C@H](C)N[P@](=O)(OC[C@H]1O[C@@H](n2ccc(=O)[nH]c2=O)[C@](C)(F)[C@H]1O)Oc1ccccc1` was run?
**A.** The value was 0.568%.

**Q.** With `c1cncc(CN2CCC(n3ncc4c(N5CCOCC5)nc(-c5ccc6[nH]ccc6c5)nc43)CC2)c1` as the compound, how does the Potency read?
**A.** The Potency was “inactive”.

**Q.** For `COc1ccnc2[nH]cc(C(=O)C(=O)N3CCN(C(=O)c4ccccc4)C[C@@H]3C)c12`, which “activity change, negative = inhibition” value is on record?
**A.** The value was 1.96%.

**Q.** `CCCNC(=O)[C@H]1O[C@H]1C(=O)N[C@H](C(=O)N1CCC[C@@H]1C(=O)OC)C(C)CC` (some centres undefined) was tested. Which “activity change, negative = inhibition” value did it give?
**A.** Its value is 0.356%.

**Q.** With `CCc1cnn2c(NCc3ccc[n+]([O-])c3)cc(N3CCCC[C@@H]3CCO)nc12` as the compound, how does the “activity change, negative = inhibition” value read?
**A.** The value was 1.98%.

**Q.** For `CON=C(C(=O)N[C@@H]1C(=O)N2C(C(=O)O)=C(Cn3ccc(=N)n3CCO)CS[C@H]12)c1csc(N)n1`, which “activity change, negative = inhibition” value is on record?
**A.** Its value is -4.85%.

**Q.** For `CC(=O)O[C@H]1C[C@@H]2CC[C@H]3[C@H]4C[C@H]([N+]5(C)CCCCC5)[C@@H](OC(C)=O)[C@@]4(C)CC[C@@H]3[C@@]2(C)C[C@H]1N1CCCCC1`, which “activity change, negative = inhibition” value is on record?
**A.** Its value is -3.6%.

**Q.** With `CC(=O)ON=C1C(c2c(O)[nH]c3cc(Br)ccc23)=Nc2ccccc21` as the compound, how does the “activity change, negative = inhibition” value read?
**A.** Its value is 1.25%.

**Q.** For `N#CNC(=NCCCCCCOc1ccc(Cl)cc1)Nc1ccncc1`, which “activity change, negative = inhibition” value is on record?
**A.** Its value is 1.9%.

**Q.** For `O=C(O)C=Cc1ccc(Cn2ccnc2)cc1`, which “activity change, negative = inhibition” value is on record?
**A.** The value was -8.82%.

**Q.** How did the “activity change, negative = inhibition” value turn out when `C[C@H](CCC(=O)O)[C@H]1CC[C@H]2[C@@H]3[C@H](O)C[C@@H]4C[C@H](O)CC[C@]4(C)[C@@H]3CC[C@]12C` was run?
**A.** The value was -3.91%.

**Q.** `CC(C=CC1=C(C)CCCC1(C)C)=CC=CC(C)=CC(=O)Nc1ccc(O)cc1` was tested. Which “activity change, negative = inhibition” value did it give?
**A.** Its value is -4.41% [at 114 µM].

**Q.** For `CCN(CC)Cc1ccc2cc(COC(=O)Nc3ccc(C(=O)NO)cc3)ccc2c1`, which “activity change, negative = inhibition” value is on record?
**A.** The value was -0.158% [at 114 µM].

**Q.** `CN(C)CC(=O)N1CCC(c2ccc(NC(=O)c3ncc(C#N)[nH]3)c(C3=CCCCC3)c2)CC1` was tested. Which Potency did it give?
**A.** Its Potency is “inactive”.

**Q.** For `O=C(C[C@@H]1CC=CCCC(=O)O[C@H](c2ccccc2)CNC1=O)NCc1ccc(Cl)cc1`, which “activity change, negative = inhibition” value is on record?
**A.** The value was 6.74%.

**Q.** With `COC1=C(OC)C(=O)C(CC=C(C)CCC=C(C)CCC=C(C)CCC=C(C)CCC=C(C)CCC=C(C)CCC=C(C)CCC=C(C)CCC=C(C)CCC=C(C)C)=C(C)C1=O` as the compound, how does the “activity change, negative = inhibition” value read?
**A.** The value was 6.68%.

**Q.** `Oc1cc2c(cc1O)C1c3ccc(O)c(O)c3OCC1(O)C2` (centres undefined) was tested. Which “activity change, negative = inhibition” value did it give?
**A.** Its value is 1.42%.

**Q.** With `CCOC(=O)[C@H](CCc1ccccc1)N[C@@H](C)C(=O)N1[C@@H](C(=O)O)C[C@H]2CCC[C@@H]21` as the compound, how does the “activity change, negative = inhibition” value read?
**A.** Its value is -0.908%.

**Q.** How did the “activity change, negative = inhibition” value turn out when `CC(=O)C1=C(O)C=C2Oc3c(C(C)=O)c(O)c(C)c(O)c3C2(C)C1=O` (centres undefined) was run?
**A.** The value was -2.92%.

**Q.** With `O=C(Nc1cc2cc[nH]c2cn1)c1ccccc1` as the compound, how does the Potency read?
**A.** Its Potency is “inactive”.

**Q.** `CC(C)(C)[N+]([O-])=Cc1ccc(S(=O)(=O)O)cc1S(=O)(=O)O` was tested. Which “activity change, negative = inhibition” value did it give?
**A.** The value was -0.903%.
